Assay results published in PubChem BioAssay AID1946 (Johns Hopkins Ion Channel Center, 2009).
The whole screen tested about 2,400 compounds, of which about 180 (7.5%) were called active. For the sample, actives were picked, then their nearest neighbours and some compounds at random. Unmarked numbers belong to inactive results.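 Rule for the calls: active = readout below zero, meaning a drop past 3 SD under the dofetilide-free negative control mean; inactive = the rest.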

What follows are molecules tested against Potassium voltage-gated channel subfamily KQT member 2 (Rattus norvegicus) (UniProt O88943) (assay: KCNQ2 blockade in CHO cells – cell-based, FluxOR thallium flux, counter-screen for hERG block protector project, confirmation (AID 1946)). Settings: FluxOR thallium flux fluorescence, at 10 µM, hits give low values, zero marks the 3-SD hit cutoff.
Sequence of Potassium voltage-gated channel subfamily KQT member 2 (Rattus norvegicus) (O88943 whole entry, looked up): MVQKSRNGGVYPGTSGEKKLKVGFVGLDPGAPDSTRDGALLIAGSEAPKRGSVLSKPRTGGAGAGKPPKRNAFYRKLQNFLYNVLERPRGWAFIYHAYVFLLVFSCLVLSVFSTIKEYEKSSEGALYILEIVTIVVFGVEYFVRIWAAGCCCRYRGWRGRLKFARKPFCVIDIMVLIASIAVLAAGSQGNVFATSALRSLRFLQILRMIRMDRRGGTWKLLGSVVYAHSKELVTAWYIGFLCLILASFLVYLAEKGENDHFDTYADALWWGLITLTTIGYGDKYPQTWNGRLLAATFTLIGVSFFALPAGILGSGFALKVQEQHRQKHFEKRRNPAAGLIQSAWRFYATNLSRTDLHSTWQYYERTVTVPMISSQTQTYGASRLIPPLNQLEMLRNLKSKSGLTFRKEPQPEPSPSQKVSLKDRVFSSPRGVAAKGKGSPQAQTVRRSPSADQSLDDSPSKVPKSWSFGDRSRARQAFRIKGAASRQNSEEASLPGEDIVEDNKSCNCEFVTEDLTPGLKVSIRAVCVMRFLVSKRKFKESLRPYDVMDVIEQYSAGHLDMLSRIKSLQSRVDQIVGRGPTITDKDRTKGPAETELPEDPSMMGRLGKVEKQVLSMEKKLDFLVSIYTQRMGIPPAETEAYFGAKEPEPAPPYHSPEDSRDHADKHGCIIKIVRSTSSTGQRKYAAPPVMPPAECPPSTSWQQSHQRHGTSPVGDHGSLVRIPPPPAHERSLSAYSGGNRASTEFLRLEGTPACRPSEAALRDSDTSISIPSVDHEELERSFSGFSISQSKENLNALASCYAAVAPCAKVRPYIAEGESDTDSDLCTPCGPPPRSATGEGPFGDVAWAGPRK

In order of rising activity change vs negative control:
1. CNC(=O)CSc1nnc(-c2ccco2)n1-c1ccccc1  7%
2. O=C(C1CC1)N1N=C(c2ccccc2)CC1(O)C(F)(F)C(F)(F)F (stereo not given)  7.3%
3. O=C(CS(=O)(=O)Cc1ccccc1)Nc1ccc(Cl)cn1  7.9%
4. O=C(Nc1ccc(N2CCOCC2)cc1)c1ccc(S(=O)(=O)N2CCCCC2)cc1  10.5%
5. CN(Cc1ccsc1)C(=O)CCc1nnc(Cc2c[nH]c3ccccc23)o1  10.6%
6. CC(C)(C)C1(O)CC(C(F)(F)F)=NN1C(=O)Cc1ccc([N+](=O)[O-])cc1 (stereo not given)  10.6%
7. CCN(CC)C(=S)NC(=O)c1ccc(OC)c(Br)c1  16.8%
8. N#C/C(=N/Nc1ccc([N+](=O)[O-])cc1)C(=N)N1CCCCC1  17%
9. Cc1nc2ccccc2n1-c1ccccc1  19.5%
10. S=c1nc(C2CCCCC2)[nH]c2ccccc12  25.5%
11. COCCCNC(=O)CCc1nnc(Cc2ccc(-c3ccccc3)cc2)o1  26.3%
12. CN(C(=S)NC(=O)c1ccc(Cl)cc1)C1CCCCC1  26.3%
13. CN(C)c1ccc(NC(=O)CCCc2ccccc2)cc1  29.6%
14. O=C(NC(=S)N1CCCCCC1)c1ccc(Cl)cc1Cl  30.8%
15. CCOC(=O)c1sc2nc(C)[nH]c(=S)c2c1C  32.7%
16. Cc1ccc(-n2ncc3c(SCC(=O)NNC(=O)c4ccco4)ncnc32)cc1  35.7%
17. COc1ccc(NC(=O)C(=O)NNC(=O)COc2ccc(Cl)cc2)c(OC)c1  38.6%
18. COc1ccc(OCC(=O)NNC(=O)C(=O)Nc2cc(OC)ccc2OC)cc1  38.9%
19. O=C1CC(O)(C(F)(F)F)Oc2c1ccc1ccccc21 (stereo not given)  49.7%
20. CCCn1c(SCC(=O)N2CCN(C(C)=O)CC2)nc2sc3c(c2c1=O)CCC3  51.5%
21. Oc1c(Cl)cc(Cl)cc1/C=N/c1ncn[nH]1  53.4%
22. CC(NC(=O)c1ccc(F)cc1)c1ccc2c(c1)CCCC2 (stereo not given)  55.5%
23. CCn1c(SCC(N)=O)nc2sc3c(c2c1=O)CCCC3  60.6%
24. S=c1nc(C2CCCCC2)n(-c2ccccc2)[nH]1  72.6%

With CC(C)CCNC(=O)CCc1nnc(Cc2c[nH]c3ccccc23)o1 the activity change vs negative control was -0.6% (active).
CC(C)C(=O)Nc1ccc(NC(=O)CCc2ccccc2)cn1 was tested, and the activity change vs negative control was -1.8% (active).
For O=[N+]([O-])c1ccc(S(=O)(=O)Nc2ccc(S(=O)(=O)N3CCCC3)cc2)cc1, the activity change vs negative control was -0.3% (active).
In the case of CCC(=O)N1CCN(c2nc(CC)nc3sc4c(c23)CCCC4)CC1, the activity change vs negative control is reported as -20.7% (active).
In the case of CCCCC1(O)CC(C(F)(F)F)=NN1C(=O)COc1ccccc1 (stereo not given), the activity change vs negative control is reported as -7.8% (active).
CNC(=O)CSc1nnc(-c2ccco2)n1-c1ccc(C)cc1 was tested, and the activity change vs negative control was -1.9% (active).
